{"source": "PubChem BioAssay (NCATS)", "note": "Records with an inconclusive call do not appear. Active and inactive are the calls of the source. Unless noted, the call rests on the fitted dose curve."}
{"assay": "Validation of Assay for Modulators of Lamin A Splicing (AID 1459; active means well fitted curve in the direction sought with a large enough effect in the signal ratio; the % refers to the signal ratio;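 further: cells exposed to compound for two days before reading; 0% is about no effect; ratio rise marks activators and ratio drop marks inhibitors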)", "details": "Lamin A splicing dual RFP/GFP fluorescence reporter; series mostly up to 9.22 µM", "summary_of_the_method": "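Splicing correction read as GFP (500-530 nm) over DsRed2 (575-640 nm) object intensity after 48 h compound exposure of reporter HeLa S3 clones (600 cells/well, 2% FBS medium); ancitabine and cycloheximide titrations, 0.5% DMSO as vehicle.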"}
{"smiles": "OCc1ccc(-c2nn(Cc3ccccc3)c3ccccc23)o1", "outcome": "inactive"}
{"smiles": "CC(C)NCC(O)c1ccc(NS(C)(=O)=O)cc1", "note": "(configuration not stated)", "outcome": "inactive"}
{"smiles": "O=C(O)C1CCCN(CCC=C(c2ccccc2)c2ccccc2)C1", "note": "(configuration not stated)", "outcome": "inactive"}
{"smiles": "CC1=C(C(=O)O)N2C(=O)[C@@H](NC(=O)C(N)c3ccccc3)[C@H]2SC1", "note": "(some centres not stated)", "outcome": "inactive"}
{"smiles": "CCN1CCCC1CNC(=O)c1cc(S(N)(=O)=O)ccc1OC", "note": "(configuration not stated)", "outcome": "inactive"}
{"smiles": "CCN(CC)CC#CCOC(=O)C(O)(c1ccccc1)C1CCCCC1", "note": "(configuration not stated)", "outcome": "inactive"}
{"smiles": "CCCCS(=N)(=O)CCC(N)C(=O)O", "note": "(configuration not stated)", "outcome": "inactive"}
{"assay": "qHTS Assay for Lipid Storage Modulators (AID 1519); on activity change, negative = inhibition: on the % scale 0 is the no-effect control and ±100 the full control effect", "details": "Drosophila S3 cells, BODIPY lipid droplet/cell ratio, laser cytometry; at 25.7 µM (top of the series); cells loaded with oleic acid", "summary_of_the_method": "(§1)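 Cells seeded at 5,000 per well were treated with compounds over a concentration series and loaded with oleic acid (400 uM, as added). Lipid droplet fluorescence (488 nm excitation, 500-530 nm channel) was read by laser-scanning cytometry and normalized to 20 uM Triacsin C.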"}
{"smiles": "CCCCOc1ccc(CC(=O)NO)cc1", "activity change, negative = inhibition": "0.283% (inactive)"}
{"smiles": "COC(=O)Nc1nc2ccc(C(=O)c3ccccc3)cc2[nH]1", "activity change, negative = inhibition": "-15.3% (inactive)"}
{"smiles": "Nc1[nH]c(=O)ncc1F", "activity change, negative = inhibition": "0.855% (inactive)"}
{"smiles": "Cc1cccc(N(C)C(=S)Oc2ccc3ccccc3c2)c1", "activity change, negative = inhibition": "1.79% (inactive)"}
{"smiles": "COc1ccc2c(c1)c(CC(=O)OCC(=O)O)c(C)n2C(=O)c1ccc(Cl)cc1", "activity change, negative = inhibition": "1.43% (inactive)"}
{"smiles": "CCOC(=O)c1ccc(OC(=O)CCCCCN=C(N)N)cc1", "activity change, negative = inhibition": "1.48% (inactive)"}
{"smiles": "CNNCc1ccc(C(=O)NC(C)C)cc1", "activity change, negative = inhibition": "1.45% (inactive)"}
{"assay": "qHTS Assay for Lipid Storage Modulators (AID 1519); on activity change, negative = inhibition: on the % scale 0 is the no-effect control and ±100 the full control effect", "details": "Drosophila S3 cells, BODIPY lipid droplet/cell ratio, laser cytometry; at 57.5 µM (top of the series); cells loaded with oleic acid", "summary_of_the_method": "as §1"}
{"smiles": "NCCCC(O)(P(=O)(O)O)P(=O)(O)O", "activity change, negative = inhibition": "6.27% (inactive)"}
{"smiles": "CC[C@H](NC(C)C)[C@H](O)c1ccc(O)c2[nH]c(=O)ccc12", "activity change, negative = inhibition": "-1.12% (inactive)"}
{"smiles": "CCCCCCNC(=O)n1cc(F)c(=O)[nH]c1=O", "activity change, negative = inhibition": "8.3% (inactive)"}
{"smiles": "COc1ccc(C(=O)CC(=O)c2ccc(C(C)(C)C)cc2)cc1", "activity change, negative = inhibition": "1.96% (inactive)"}
{"smiles": "CN1CCCC(n2nc(Cc3ccc(Cl)cc3)c3ccccc3c2=O)CC1", "note": "(configuration not stated)", "activity change, negative = inhibition": "4.52% (inactive)"}
{"smiles": "CN(C)CCc1c[nH]c2ccc(CS(=O)(=O)N3CCCC3)cc12", "activity change, negative = inhibition": "5.82% (inactive)"}
{"smiles": "Nc1nc(=S)c2[nH]cnc2[nH]1", "activity change, negative = inhibition": "8.45% (inactive)"}
{"smiles": "C1CCC(C(CC2CCCCN2)C2CCCCC2)CC1", "note": "(configuration not stated)", "activity change, negative = inhibition": "-9.69% (inactive)"}
{"smiles": "O=S(=O)(O)CCS", "activity change, negative = inhibition": "4.92% (inactive)"}
{"smiles": "COC(=O)Nc1nc2ccc(S(=O)c3ccccc3)cc2[nH]1", "note": "(configuration not stated)", "activity change, negative = inhibition": "10.3% (inactive)"}
{"smiles": "CCCc1cc(C(N)=S)ccn1", "activity change, negative = inhibition": "6.18% (inactive)"}
{"smiles": "S=P(N1CC1)(N1CC1)N1CC1", "activity change, negative = inhibition": "7.1% (inactive)"}
{"smiles": "CNS(=O)(=O)Cc1ccc2[nH]cc(CCN(C)C)c2c1", "activity change, negative = inhibition": "8.81% (inactive)"}
{"smiles": "NC(=O)N1c2ccccc2CC(=O)c2ccccc21", "activity change, negative = inhibition": "6.03% (inactive)"}
{"smiles": "OC(Cn1cncn1)(Cn1cncn1)c1ccc(F)cc1F", "activity change, negative = inhibition": "11.9% (inactive)"}
{"smiles": "CN(Cc1cc(Br)cc(Br)c1N)C1CCCCC1", "activity change, negative = inhibition": "-8.74% (inactive)"}
{"smiles": "COc1c(N2CCNC(C)C2)c(F)cc2c(=O)c(C(=O)O)cn(C3CC3)c12", "note": "(configuration not stated)", "activity change, negative = inhibition": "6.55% (inactive)"}
{"smiles": "CCCCS(=N)(=O)CCC(N)C(=O)O", "note": "(configuration not stated)", "activity change, negative = inhibition": "7.27% (inactive)"}
{"assay": "qHTS Assay for Lipid Storage Modulators (AID 1519); on activity change, negative = inhibition: on the % scale 0 is the no-effect control and ±100 the full control effect", "details": "Drosophila S3 cells, BODIPY lipid droplet/cell ratio, laser cytometry; measured here: cell count channel max response; cells loaded with oleic acid", "summary_of_the_method": "as §1", "units": {"max response": "%"}}
{"smiles": "CCCCOc1ccc(CC(=O)NO)cc1", "max response": -2.68}
{"smiles": "COC(=O)Nc1nc2ccc(C(=O)c3ccccc3)cc2[nH]1", "max response": -1.6}
{"smiles": "NCCCC(O)(P(=O)(O)O)P(=O)(O)O", "max response": -1.05}
{"smiles": "Nc1[nH]c(=O)ncc1F", "max response": 2.68}
{"smiles": "CC[C@H](NC(C)C)[C@H](O)c1ccc(O)c2[nH]c(=O)ccc12", "max response": -20.9}
{"smiles": "CCCCCCNC(=O)n1cc(F)c(=O)[nH]c1=O", "max response": 11.2}
{"smiles": "COc1ccc(C(=O)CC(=O)c2ccc(C(C)(C)C)cc2)cc1", "max response": -16.9}
{"smiles": "CN1CCCC(n2nc(Cc3ccc(Cl)cc3)c3ccccc3c2=O)CC1", "note": "(configuration not stated)", "max response": -4.14}
{"smiles": "CN(C)CCc1c[nH]c2ccc(CS(=O)(=O)N3CCCC3)cc12", "max response": 19.2}
{"smiles": "Nc1nc(=S)c2[nH]cnc2[nH]1", "max response": 14.3}
{"smiles": "C1CCC(C(CC2CCCCN2)C2CCCCC2)CC1", "note": "(configuration not stated)", "max response": -15.8}
{"smiles": "Cc1cccc(N(C)C(=S)Oc2ccc3ccccc3c2)c1", "max response": -7.01}
{"smiles": "O=S(=O)(O)CCS", "max response": 14.6}
{"smiles": "COC(=O)Nc1nc2ccc(S(=O)c3ccccc3)cc2[nH]1", "note": "(configuration not stated)", "max response": 14.2}
{"smiles": "CCCc1cc(C(N)=S)ccn1", "max response": 8.06}
{"smiles": "S=P(N1CC1)(N1CC1)N1CC1", "max response": 5.1}
{"smiles": "CNS(=O)(=O)Cc1ccc2[nH]cc(CCN(C)C)c2c1", "max response": 40}
{"smiles": "NC(=O)N1c2ccccc2CC(=O)c2ccccc21", "max response": 10.2}
{"smiles": "COc1ccc2c(c1)c(CC(=O)OCC(=O)O)c(C)n2C(=O)c1ccc(Cl)cc1", "max response": 9.96}
{"smiles": "OC(Cn1cncn1)(Cn1cncn1)c1ccc(F)cc1F", "max response": 12.6}
{"smiles": "CN(Cc1cc(Br)cc(Br)c1N)C1CCCCC1", "max response": -7.97}
{"smiles": "COc1c(N2CCNC(C)C2)c(F)cc2c(=O)c(C(=O)O)cn(C3CC3)c12", "note": "(configuration not stated)", "max response": 19.6}
{"smiles": "CCOC(=O)c1ccc(OC(=O)CCCCCN=C(N)N)cc1", "max response": -14.4}
{"smiles": "CNNCc1ccc(C(=O)NC(C)C)cc1", "max response": -0.816}
{"smiles": "CCCCS(=N)(=O)CCC(N)C(=O)O", "note": "(configuration not stated)", "max response": 23.2}
{"assay": "qHTS Assay for Lipid Storage Modulators (AID 1519); on activity change, negative = inhibition: on the % scale 0 is the no-effect control and ±100 the full control effect", "details": "Drosophila S3 cells, BODIPY lipid droplet/cell ratio, laser cytometry; measured here: lipid channel max response; cells loaded with oleic acid", "summary_of_the_method": "as §1", "units": {"max response": "%"}}
{"smiles": "CCCCOc1ccc(CC(=O)NO)cc1", "max response": -0.905}
{"smiles": "COC(=O)Nc1nc2ccc(C(=O)c3ccccc3)cc2[nH]1", "max response": -17.4}
{"smiles": "NCCCC(O)(P(=O)(O)O)P(=O)(O)O", "max response": 16.4}
{"smiles": "Nc1[nH]c(=O)ncc1F", "max response": 3.39}
{"smiles": "CC[C@H](NC(C)C)[C@H](O)c1ccc(O)c2[nH]c(=O)ccc12", "max response": -21.9}
{"smiles": "CCCCCCNC(=O)n1cc(F)c(=O)[nH]c1=O", "max response": 19.7}
{"smiles": "COc1ccc(C(=O)CC(=O)c2ccc(C(C)(C)C)cc2)cc1", "max response": -13.6}
{"smiles": "CN1CCCC(n2nc(Cc3ccc(Cl)cc3)c3ccccc3c2=O)CC1", "note": "(configuration not stated)", "max response": 2.11}
{"smiles": "CN(C)CCc1c[nH]c2ccc(CS(=O)(=O)N3CCCC3)cc12", "max response": 27.5}
{"smiles": "Nc1nc(=S)c2[nH]cnc2[nH]1", "max response": 28.9}
{"smiles": "C1CCC(C(CC2CCCCN2)C2CCCCC2)CC1", "note": "(configuration not stated)", "max response": -21.2}
{"smiles": "Cc1cccc(N(C)C(=S)Oc2ccc3ccccc3c2)c1", "max response": -5.23}
{"smiles": "O=S(=O)(O)CCS", "max response": 25.1}
{"smiles": "COC(=O)Nc1nc2ccc(S(=O)c3ccccc3)cc2[nH]1", "note": "(configuration not stated)", "max response": 29.6}
{"smiles": "CCCc1cc(C(N)=S)ccn1", "max response": 15.8}
{"smiles": "S=P(N1CC1)(N1CC1)N1CC1", "max response": 17.7}
{"smiles": "CNS(=O)(=O)Cc1ccc2[nH]cc(CCN(C)C)c2c1", "max response": 52.5}
{"smiles": "NC(=O)N1c2ccccc2CC(=O)c2ccccc21", "max response": 19.4}
{"smiles": "COc1ccc2c(c1)c(CC(=O)OCC(=O)O)c(C)n2C(=O)c1ccc(Cl)cc1", "max response": 10.1}
{"smiles": "OC(Cn1cncn1)(Cn1cncn1)c1ccc(F)cc1F", "max response": 26.4}
{"smiles": "CN(Cc1cc(Br)cc(Br)c1N)C1CCCCC1", "max response": -15.4}
{"smiles": "COc1c(N2CCNC(C)C2)c(F)cc2c(=O)c(C(=O)O)cn(C3CC3)c12", "note": "(configuration not stated)", "max response": 29.5}
{"smiles": "CCOC(=O)c1ccc(OC(=O)CCCCCN=C(N)N)cc1", "max response": -13.1}
{"smiles": "CNNCc1ccc(C(=O)NC(C)C)cc1", "max response": 0.0882}
{"smiles": "CCCCS(=N)(=O)CCC(N)C(=O)O", "note": "(configuration not stated)", "max response": 33.5}
